Measurements as given in PubChem BioAssay (NCI).
Compounds without any hit were thinned out: in the full panel of roughly 79,000, 15% have a hit. Rule as the data show it: active = growth inhibition above about 70%; inactive = the rest.

Legend:
[1] = NCI Yeast Anticancer Drug Screen. Data for the rad50 strain (AID 155);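 also: 0% = growth of vehicle-only cultures of the same strain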; settings: S. cerevisiae rad50 strain growth inhibition; at 50.0 µM; hits give high values
Outline: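 Relative growth inhibition (compound vs vehicle) was measured in yeast with a defined repair-gene alteration.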

[2] = NCI Yeast Anticancer Drug Screen. Data for the mec2-1 strain (AID 157); settings: S. cerevisiae mec2-1 strain, at 50.0 µM, hits give high values
Outline: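 Cells of the genetically defined mec2-1 yeast strain are incubated with test compound. Inhibition of growth is calculated against vehicle-treated controls.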

[3] = NCI Yeast Anticancer Drug Screen. Data for the mlh1 rad18 strain (AID 175); settings: S. cerevisiae mlh1 rad18 strain growth inhibition; at 50.0 µM; hits give high values
Outline: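 Compound-treated yeast growth, normalised to vehicle controls. Strain bears defined DNA repair mutations.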

Measured: growth inhibition

Cc1cccc(C)c1NC(=S)N(C)C
inactive: [1] -8.8% | [2] -7.3% | [3] 4.65%

Cc1c(Cl)cccc1N1C(=O)CC(Sc2ccccc2N)C1=O (stereo not given)
inactive: [1] 1.05% | [2] -13.9% | [3] 3%

S=C(S)N1CCC(CCCC2CCN(C(=S)S)CC2)CC1
inactive: [1] -9.1% | [2] -22.1% | [3] -13.2%

CCOC(=O)C(=Cc1c[nH]c2ccc(Br)cc12)C(=O)OCC
inactive: [1] -17.5% | [2] -22.9% | [3] -5.15%

Cc1ccc(CNc2ccc(I)cc2)cc1
inactive: [1] 37.5% | [2] 37.9% | [3] 33.9%

Nc1cc(S(=O)(=O)c2ccc(O)c(N)c2)ccc1O
inactive: [1] 5.1% | [2] -0.85% | [3] 9.05%

O=C(O)/C=C/C(=O)Nc1cc(Cl)ccc1Cl
inactive: [1] 9.6% | [2] 12.1% | [3] 24.6%

OCCN(CCO)C(CO)(CO)CO
inactive: [1] 0.7% | [2] -12.8% | [3] 24.8%

O=C(O)/C=C/C(=O)Nc1cc(Cl)c(Cl)cc1Cl
inactive: [1] -11.3% | [2] -3.25% | [3] -10.9%

Cc1ccc(NC(=S)NCCO)cc1
inactive: [1] -25.4% | [2] -41.8% | [3] -13.6%

CCOc1ccc(/C=C(/C#N)C(N)=O)cc1
inactive: [1] 9.7% | [2] -8.1% | [3] 9.05%

CC1=NN(c2ccccc2)C(=O)/C1=C\c1ccc(N(CCC#N)CCC#N)cc1
inactive: [1] 6.85% | [2] -4.95% | [3] 21.9%

CN(C)c1ccc(P(c2ccc(N(C)C)cc2)c2ccc(N(C)C)cc2)cc1
inactive: [1] -17.2% | [2] -15.3% | [3] -25.2%

COc1cc(/C=N/NC(=O)c2ccncc2)cc(OC)c1OC
inactive: [1] -14.2% | [2] -48.5% | [3] -16.5%

COc1ccc(NCc2ccc(C)cc2)cc1
inactive: [1] -2.55% | [2] -17.1% | [3] 3.45%

O=C1OC(c2ccc(Cl)cc2)=N/C1=C\c1ccccc1
inactive: [1] -4.85% | [2] -5.5% | [3] -6.65%

CC(=O)Nc1ccc(/C=C/C(=O)c2ccc(Cl)cc2)cc1
inactive: [1] 18.2% | [2] -4.65% | [3] 2.75%

CSc1sc2cc([N+](=O)[O-])ccc2[n+]1C
inactive: [1] -0.4% | [2] -7.6% | [3] 55.4%

COc1cc2c(cc1O)C(Cc1ccc(OC)c(OC)c1)N(C)CC2 (stereo not given)
inactive: [1] 4.25% | [2] 0.85% | [3] 2.35%

COc1cc(/C=C(/C#N)C(N)=O)ccc1O
inactive: [1] -1.7% | [2] -35% | [3] -54.9%

CCCCCCCCCCCC(=O)CCCCC
inactive: [1] -29.5% | [2] -17.1% | [3] -29.4%

COc1cc(/C=N/n2cnnc2)cc(OC)c1OC
inactive: [1] -8.35% | [2] 5.45% | [3] -13.7%

CC12CC3(C)CC(C)(C1)CC(C(Cl)C(=O)O)(C2)C3 (stereo not given)
inactive: [1] 50.7% | [2] 22.8% | [3] 29.2%

Cc1ccc(-c2nc3cc(Cl)ccc3c(=O)o2)cc1
inactive: [1] 14.6% | [2] -11.3% | [3] 6.3%

CS(=O)(=O)c1ccc(NN)c([N+](=O)[O-])c1 (tested in a mixture with another compound)
inactive: [1] -25.7% | [2] -46.8% | [3] -39.1%

CCOC(=O)C1CCC(C(=O)OCC)N1c1ccc(C=O)cc1 (stereo not given)
inactive: [1] 16.1% | [2] -18.1% | [3] -3.45%

COc1cc(/C=N/NC(=O)c2cccs2)cc(OC)c1OC
inactive: [1] -12.8% | [2] -26.1% | [3] -13.3%

Clc1cccc(Cl)c1Br
inactive: [1] 7.45% | [2] -26.2% | [3] 16.9%

O=C1c2ccccc2C(=O)N1/N=C/c1cc(Cl)cc(Cl)c1O
inactive: [1] 0.95% | [2] -17.4% | [3] -4.95%

N#[N+]c1ccc2c(S(=O)(=O)O)cccc2c1O
inactive: [1] -17.9% | [2] -16.2% | [3] -25.7%
